# Test results from paper PMC4336329 (PLoS ONE, 2015).
# Screen size: about 310,000 compounds; about 14,000 (4.5%) showed an effect of 50% or more. The effect is printed as a negative number. The list comes from a sample in which strong results are over-represented; it also holds similar structures and randomly drawn compounds.
# Biological target: human ether-à-go-go-related gene (hERG) potassium channel (human, UniProt Q12809)
# Assay: primary screen, population patch clamp on CHO cells stably expressing hERG; higher = less effect of the substance
# 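Note: peak tail current of the secondary pulse compared with the same well before compound.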
# Chain of human ether-à-go-go-related gene (hERG) potassium channel (Q12809 whole entry, looked up): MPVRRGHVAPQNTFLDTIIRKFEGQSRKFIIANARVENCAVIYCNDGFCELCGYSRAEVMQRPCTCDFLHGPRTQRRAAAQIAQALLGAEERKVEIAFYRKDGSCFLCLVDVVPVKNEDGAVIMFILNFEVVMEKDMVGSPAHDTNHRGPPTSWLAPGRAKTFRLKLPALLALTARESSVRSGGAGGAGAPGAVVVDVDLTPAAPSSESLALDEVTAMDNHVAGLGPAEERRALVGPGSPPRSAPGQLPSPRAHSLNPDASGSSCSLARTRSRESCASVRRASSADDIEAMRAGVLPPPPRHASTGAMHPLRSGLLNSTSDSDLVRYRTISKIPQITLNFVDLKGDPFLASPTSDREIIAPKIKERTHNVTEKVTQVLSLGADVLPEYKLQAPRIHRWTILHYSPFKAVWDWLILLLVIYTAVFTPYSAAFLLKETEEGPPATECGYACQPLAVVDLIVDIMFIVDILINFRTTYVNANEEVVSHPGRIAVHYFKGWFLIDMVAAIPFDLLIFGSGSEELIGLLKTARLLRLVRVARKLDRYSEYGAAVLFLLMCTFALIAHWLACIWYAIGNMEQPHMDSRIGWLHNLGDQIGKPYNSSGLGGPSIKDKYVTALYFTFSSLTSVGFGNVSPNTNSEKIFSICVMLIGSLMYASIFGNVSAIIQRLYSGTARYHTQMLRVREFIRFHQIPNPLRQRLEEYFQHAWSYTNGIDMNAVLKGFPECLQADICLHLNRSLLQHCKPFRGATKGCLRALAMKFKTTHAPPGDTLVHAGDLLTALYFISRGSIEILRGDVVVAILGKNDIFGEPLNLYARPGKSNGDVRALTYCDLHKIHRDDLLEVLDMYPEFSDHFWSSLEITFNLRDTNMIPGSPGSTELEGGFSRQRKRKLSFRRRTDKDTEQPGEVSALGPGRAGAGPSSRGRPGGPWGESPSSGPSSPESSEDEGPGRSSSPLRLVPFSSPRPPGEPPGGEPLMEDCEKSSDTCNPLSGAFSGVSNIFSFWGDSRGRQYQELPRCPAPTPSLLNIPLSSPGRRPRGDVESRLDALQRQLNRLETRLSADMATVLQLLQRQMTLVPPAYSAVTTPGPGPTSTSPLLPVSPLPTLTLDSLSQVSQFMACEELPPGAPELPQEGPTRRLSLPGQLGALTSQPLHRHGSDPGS
row,Compound,"hERG current change (%, negative = inhibition) at 10uM"
1,Cc1nn(C)c(C(=O)NNC(=S)NCc2ccco2)c1Cl,7.69%
2,COc1ccc(OC)c(C(c2nnnn2Cc2ccccc2)N2CCN(C)CC2)c1.Cl (stereo not drawn),3.17%
3,COc1ccc(C(=O)c2ccc([N+](=O)[O-])cc2Cl)cc1,-16.2%
4,Cc1ccc(CC(=O)N2CCN(C(=O)c3ccco3)CC2)cc1,-7.76%
5,O=C(CN1C(=O)NC2(CCCc3ccccc32)C1=O)N1CCc2ccccc2C1 (stereo not drawn),-17.3%
6,Cn1c(SCC(=O)NCCc2ccccc2)nnc1-c1ccco1,-4.63%
7,COc1ccc(CCNC(=O)C2CC(c3ccc([N+](=O)[O-])cc3)=NO2)cc1 (stereo not drawn),-61.6%
8,Cc1ccccc1-n1nnnc1SCC(=O)NCC1(N2CCOCC2)CCCCC1,-24.9%
9,O=C(CCc1nnc(-c2ccsc2)o1)NCc1ccccc1OC(F)(F)F,3.76%
10,CCOC(=O)c1sc2ncn(C(CC)C(=O)OCC)c(=O)c2c1C (stereo not drawn),1.12%
11,CC1CC(C)(C)NC(=S)N1CC(=O)NCc1ccc(F)cc1 (stereo not drawn),0.792%
12,COCCCNc1nc(-c2ccc(Cl)cc2)nc2ccccc12,-1.64%
13,Cc1[nH]c2ccc(C(=O)N3CCN(C)CC3)cc2c1C,30.8%
14,Cc1ccc(CN2CCC(NC(=O)c3ccccc3)CC2)cc1,-75%
15,COc1cc(CCC(=O)Nc2ccc(C)c(S(=O)(=O)N3CCCCCC3)c2)cc(OC)c1OC,-6.5%
16,COC(=O)Cc1coc2cc(OC)ccc12,11.9%
17,CC(=O)c1ccc(N2CCN(C(=O)c3nn(C)c4c3CS(=O)(=O)c3ccccc3-4)CC2)cc1,-64.5%
18,Cc1cccnc1NC(=O)c1cccc(S(=O)(=O)N2CCN(c3ccc(F)cc3)CC2)c1,-35.1%
19,Cc1cc(C)cc(-n2ncc3c2CCCC3NC(=O)c2cc(C)[nH]n2)c1 (stereo not drawn),-67.5%
20,COc1ccc(CCN(C)C2CCCN(C(=O)CCC(F)(F)F)C2)cc1OC (stereo not drawn),-52%
21,CCn1nc(C)c(CN2CCc3c([nH]c4ccccc34)C2c2ccc(F)c(OC)c2)c1C (stereo not drawn),-48.2%
22,COc1ccc(C(CNC(=O)c2oc3ccc(Cl)cc3c2C)N2CCCCC2)cc1 (stereo not drawn),-25.9%
23,O=C(N/N=C/c1ccco1)c1ccccc1OCc1ccccc1Cl,-82.8%

row,Compound,"hERG current change (%, negative = inhibition) at 10uM"
1,c1ccc(-c2nn3nnnc3c3ccccc23)cc1,-71.8%
2,COc1ccc(N2CCN(CCNC(=O)Nc3ccc(C)c(Cl)c3)CC2)cc1,15.9%
3,Cc1cccc(C(=O)N2CCN(c3ncnc4c3cnn4-c3ccccc3)CC2)c1,-19.4%
4,O=C(c1ccc(N2CCCC2)c([N+](=O)[O-])c1)N1CCN(S(=O)(=O)c2ccc(Cl)cc2)CC1,-36.2%
5,CCN(CC)c1ccc(C=C2C(=O)OC3(CCCCC3)OC2=O)cc1,7.76%
6,CCOc1ccccc1NC(=O)Nc1cc(S(=O)(=O)N(C)C)ccc1C,15%
7,CN(C)CCn1c2c(c(SCC(=O)Nc3cccc4ccccc34)nc1=O)CCCC2,-40.4%
8,CCN(CC(=O)NCc1ccc(F)cc1)C(=O)c1ccc(Cl)cc1,-23.7%
9,Cc1ccc(N2C(=O)CC(N3CCN(c4ccccn4)CC3)C2=O)cc1 (stereo not drawn),-6.04%
10,O=C1/C(=C\c2ccc([N+](=O)[O-])cc2)CCc2ccccc21,-6.6%
11,Cc1cccc(NC(=O)c2nc[nH]c2C(=O)N2CCc3ccccc3C2)c1,5.13%
12,CCOc1ccc(NC(=O)CN2CCN(CC(=O)Nc3ccccc3OC)CC2)cc1,-74.1%
13,CCOC(=O)C1(Cc2cccc(F)c2)CCN(CC(O)CO)CC1 (stereo not drawn),14.5%
14,O=C1CN(C(=O)CSc2ccc(-c3ccc(F)cc3)nn2)c2ccccc2N1,-42.5%
15,O=C1OC(c2ccc(Cl)cc2)=N/C1=C\N1CC2CC(C1)c1cccc(=O)n1C2 (stereo not drawn),-72%
16,CN1C(=O)/C(=N\OC(=O)c2ccccc2Cl)c2ccccc21,-42.8%
17,CN1CCN(Cc2nc3ccccc3c(=O)n2CC#N)CC1,-2.87%
18,O=C(N/N=C/c1ccncc1)c1cc(-c2ccc(Br)s2)[nH]n1,-12.4%
19,Cc1ccc(C(c2nnnn2Cc2ccccc2)N2CC=C(c3ccc(F)cc3)CC2)cc1 (stereo not drawn),11.5%
20,COC(=O)[C@]1(C)N[C@H](c2ccc(SC3CCCCC3)c(OC)c2)[C@@H]2C(=O)N(C)C(=O)[C@@H]21.O=C(O)C(F)(F)F,-16.6%
21,COc1ccc(NC(=O)C2CCN(C(=O)[C@@H]3Cc4ccccc4CN3C(=O)OC(C)(C)C)CC2)cc1,2.02%
22,CCN1C(=O)/C(=C2/C=CC=CN2C)SC1=S,-35.2%
